Compound activity as filed in PubChem.
Rows were chosen to be rich in hits. Some 21% of all compounds tested hit in one or more screens of this group.
D3 antag: qHTS of D3 Dopamine Receptor Antagonist: qHTS; D3R cells, DiscoveRx beta-arrestin luminescence, antagonist mode; active compounds read low; max response, negative = inhibition, %; 2.5% of 360,000 active; AID 652054, 2013; in the data active = max response below about -50%; inconclusive = no clear call, values can overlap the other calls; also: % is scaled to controls: 0 for no effect and ±100 for the full control effect
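Cells expressing the human receptor were seeded at 1500 cells/well, incubated overnight at 37 degrees C in 5% CO2, then exposed to library compounds with dopamine controls for 90 minutes at 37 degrees C before luminescent detection.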
DT40 TDP1 CPT: qHTS for Inhibitors of human tyrosyl-DNA phosphodiesterase 1 (TDP1): qHTS in cells in presence of CPT. chicken DT40 Tdp1-/-;hTDP1 cells + 20 nM CPT, ATP luminescence, 48 h. Potency, µM (titrated, usually from 46.2 µM), for inactives: at the highest dose activity change, negative = growth inhibition, usual class: inhibitors. 12% of 420,000 active. AID 686979, 2013; also: potency is read from the fitted curve at half-maximal effect; % is scaled to controls: 0 for no effect and ±100 for the full control effect; nearly all actives have a fitted effect of over 55% in size
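Cell growth measured by CellTiter-Glo luminescence after a minimum 48 h, 37 C compound exposure with 20 nM CPT in Tdp1-knockout DT40 cells stably expressing hTDP1, seeded 400/well; qHTS titration format.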
IL1B secr inh: qHTS for Inhibitors of Inflammasome Signaling: IL-1-beta AlphaLISA Primary Screen. THP-1 LPS/ATP IL-1B secretion, AlphaLISA, 16 h; active compounds read low. activity change, % at 57.5 µM. 4.7% of 360,000 active; in the data active = activity change below about -50%; inconclusive = mostly about -30% to -49%; also: % is scaled to controls: 0 for no effect and ±100 for the full control effect
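Secreted IL-1B measured by AlphaLISA bead assay after 16 h compound exposure of THP-1 cells; compounds (final up to 57.5 uM) added 1 h before LPS (250 ng/mL) and ATP (1.25 mM) stimulation; lower signal means less secretion.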
ClpP mod: qHTS Assay for Activators of ClpP. ATP-dependent Clp protease proteolytic subunit (Bacillus subtilis (strain 168)), P80244. purified B. subtilis ClpP, FRET peptide cleavage, 20 min. Potency, µM (top dose mostly 57.5 µM), without a hit: at the top dose activity change, negative = active. 1.9% of 340,000 active; active = well fitted falling curve with a large enough effect; inconclusive = small, poorly fitted or top-dose-only effect; inactive = no such curve, though single readings can be large or run the other way; also: potency is read from the fitted curve at half-maximal effect; the source files actives as falling curves though it sought activators and does not explain the sign; nearly all actives have a fitted effect of over 65% in size
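ClpP 10 microg/mL final, pH 8 Tris/KCl buffer with BSA, glycerol, Tween-20; compound pinned in; FRET-FV substrate; RT 20 min; Ex320/Em430; ΔFRET vs ADEP 5.8 microM, DMSO, no enzyme.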
TDP1 cell noCPT: qHTS for Inhibitors of human tyrosyl-DNA phosphodiesterase 1 (TDP1): qHTS in cells in absence of CPT. DT40 Tdp1-/- hTDP1 cells, no CPT, ATP luminescence, 48 h. Potency, µM (titrated, usually from 46.2 µM), for the others: at the top dose activity change, negative = growth inhibition, usual class: inhibitors. 15% of 420,000 active. AID 686978, 2013; also: potency is read from the fitted curve at half-maximal effect; % is scaled to controls: 0 for no effect and ±100 for the full control effect; nearly all actives have a fitted effect of over 55% in size
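Cells were dispensed at 400 per well, compounds added by pin tool, plates incubated ≥48 hr at 37 °C, then CellTiter-Glo added for 30 min at room temperature before luminescence reading. Line: DT40 Tdp1-/- complemented with hTDP1; camptothecin omitted.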
D3 ag: qHTS of D3 Dopamine Receptor Agonist: qHTS; D(3) dopamine receptor (Homo sapiens), P35462; 0.58% of 410,000 active; D3R DiscoveRx beta-arrestin cells, luminescence, 90 min; max activation, %; in the data active = max activation above about 30%; also: 0% is about no effect
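Agonist-mode cell screen: cells plated at 1500/well and incubated overnight at 37 °C, then exposed to library compounds for 90 min at 37 °C. Detection reagent was added for 30–60 min at room temperature, and luminescence was read.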
The depositor's hits bear a star; ? = inconclusive; nt = no result given. Unless noted, calls follow the shape of the dose curve; as a rule, active = well fitted inhibition curve with a large enough effect; inconclusive = small, poorly fitted or top-dose-only effect; inactive = flat fitted curve, though single readings scatter.

SMILES | D3 antag | DT40 TDP1 CPT | IL1B secr inh | ClpP mod | TDP1 cell noCPT | D3 ag
CC1Oc2ccccc2N(CC(=O)Nc2ccc(F)cc2)C1=O (centres undefined) | 8 | ? | -8 | -11% | -22% | 1
S=C(NCCc1ccccc1)N1CCN(C23CC4CC(CC(C4)C2)C3)CC1 | -24 | 10µM* | -84* | -5% | 8.2µM* | -14
Cc1cc(C)c(S(=O)(=O)NCCc2ccncc2)c(C)c1 | 18 | -2% | 7 | -2% | -4% | 5
CCOC(=O)Cn1c(CN2CCc3ccccc3C2)nc2c1c(=O)n(C)c(=O)n2C | 17 | 4.1µM* | 40 | -4% | 4.6µM* | 4
Oc1c(CN2CCCCC2)cc(Br)c2cccnc12 | -74* | 5.2µM* | 106 | 1% | 5.2µM* | -29
C/C(=N\Nc1cc(C)nc(NCc2ccccc2)n1)c1ccc([N+](=O)[O-])cc1 | 3 | 13µM* | 0 | 1% | 9.2µM* | 2
O=C(NC(=S)NC1CCCc2ccccc21)c1ccco1 (centres undefined) | 1 | 16µM* | -9 | nt | ? | -12
Cc1cccc(C)c1NC(=O)CN1CCN(CCCC(c2ccc(F)cc2)c2ccc(F)cc2)CC1 | -79* | 7.3µM* | -60* | 0% | 5.8µM* | -79
CC(/C=N/NC(=O)c1ccc(Cn2cc([N+](=O)[O-])cn2)o1)=C\c1ccccc1 | -1 | -17% | -52* | -6% | -10% | 19
COc1ccc(CNC(=O)[C@H](C)NC(=O)C2CCN(S(=O)(=O)c3ccc(F)cc3)CC2)cc1 | -9 | -2% | 30 | -2% | 10% | 3
Cn1c(-c2ccc(F)cc2)cnc1NCc1ccc(F)cc1F | -4 | -4% | 9 | -7% | ? | -1
O=C(Cc1nc2ccccc2[nH]1)c1cccc([N+](=O)[O-])c1 | 4 | 2.9µM* | 0 | -7% | 3.7µM* | -5
CN(C)C(=O)c1cccc(-c2cnc3c(NC=O)cc(-c4cccc(C(F)(F)F)c4)cn23)c1 | 51 | 8.2µM* | 0 | -26% | 8.2µM* | 16
Clc1cccc(-c2nnc(CN3CCN(c4ccccn4)CC3)o2)c1 | nt | 3% | nt | -1% | -26% | 95*
CC1(C)CC(=O)C(=Cc2cn(-c3ccccc3)nc2-c2ccccc2)C(=O)C1 | -1 | 23µM* | 0 | 0% | 23µM* | 2
COc1ccc(CCNCc2csc3nc4ccccc4n23)cc1OC | -20 | 12µM* | -7 | -1% | 9.2µM* | 12
Cc1ccc(SC[C@H](Cc2ccccc2)N2CC[C@@H](NC(=O)OCc3ccccc3)CCC2=O)cc1 | nt | 18µM* | nt | 6% | 13µM* | nt
O=C(Nc1cccc(Cl)c1)C1C2C=CC3(O2)C1C(=O)N(CCCN1CCCCC1)C3C(=O)NC1CCCCC1 (centres undefined) | -9 | 15% | 5 | nt | 7% | -9
Cc1ccc(NS(=O)(=O)c2cc(NC(=O)c3ccc4c(c3)NC(=O)CS4)ccc2Cl)c(C)c1 | -18 | ? | ? | -12% | 26µM* | -4
C[C@H]1[C@@H](c2ccccc2)Oc2ccc(Cl)cc2S(=O)(=O)N1Cc1ccc(F)cc1F | 27 | ? | -8 | -3% | ? | 9
CCC(C(=O)Nc1ccccc1F)n1nc(C)c2c(C)n(-c3ccccc3)nc2c1=O (centres undefined) | 14 | ? | -22 | -1% | ? | 2
CCOc1ccc(CCNC(=O)C2CCC(CNS(=O)(=O)c3ccc(Cl)cc3)CC2)cc1OCC (centres undefined) | nt | ? | nt | -3% | ? | 4
COc1ccc(NC(=O)C(c2ccc(OC)cc2)N(C)C(=O)CC2NC(=O)NC2=O)cc1 (centres undefined) | -3 | -2% | 13 | 0% | 1% | -2
COCCNC(=O)C1CCN(C(=O)c2cc3sccc3n2Cc2ccc(F)cc2)CC1 | 31 | ? | 52 | 0% | ? | 6
CC(=O)N(Cc1cccnc1)c1nc2c(C)c(C)ccc2s1 | nt | ? | nt | 0% | ? | 6
SMILES | D3 antag | DT40 TDP1 CPT | IL1B secr inh | ClpP mod | TDP1 cell noCPT | D3 ag
CCCNC(=S)Nc1ccc(Cl)cc1C | -8 | -2% | 3 | -2% | -12% | 0
O=C(/C=C/NNC(=O)c1ccccc1)c1ccc([N+](=O)[O-])cc1 | -28 | 6.5µM* | 129 | nt | 9.2µM* | -8
CCc1c(C)nc(SCc2nc(-c3ccccc3C)no2)[nH]c1=O | nt | ? | nt | -1% | ? | 4
CCCCCCNCc1ccc(Br)cc1 | -66* | ? | -56* | 1% | ? | -34
Cn1cc(-c2cnc3c(NC=O)cc(-c4cccc(C(F)(F)F)c4)cn23)cn1 | 0 | ? | 0 | -19% | 21µM* | -9
CN(CC(=O)Nc1ccccc1C(F)(F)F)C(=O)C1CCN(S(=O)(=O)c2ccc3c(c2)OCCO3)CC1 | 13 | ? | 10 | 1% | ? | -2
Cc1cc(=O)oc2cc(OCC(=O)N3CC[C@@]4(O)CCCC[C@H]4C3)ccc12 | 4 | 1% | 0 | 4% | 0% | -6
O=C(c1ccc(F)cc1)C1CCN(C(=O)c2ccccc2)CC1 | 14 | -1% | ? | -2% | ? | -3
O=C(NC1CCN(Cc2ccccc2)CC1)C1COc2ccccc2O1 (centres undefined) | -78* | -15% | -6 | 1% | -5% | 1
Cc1ccc(-c2cn(-c3ccccc3)c(SCC(=O)NC3CCS(=O)(=O)C3)n2)cc1C (centres undefined) | 1 | ? | 6 | 3% | ? | -7
Cc1ccc(-c2cc(C(=O)NCCc3ccccn3)c3ccccc3n2)c(C)c1 | 12 | ? | ? | 28µM* | ? | 1
COc1ccc(C(=O)/C=C/c2ccc3c(c2)OCCO3)cc1 | -28 | ? | -93* | 3% | ? | 4
COC(=O)c1sccc1S(=O)(=O)N(CC(=O)Nc1ccc(C)cc1)c1ccccc1 | nt | ? | nt | 1% | 21µM* | -12
COc1cc(NC(=O)CN2CCC(Cc3ccccc3)CC2)c(C)cc1[N+](=O)[O-] | 11 | 7.3µM* | 17 | -2% | 8.2µM* | 18
